Measured values published in PubChem BioAssay AID602123 (The Scripps Research Institute Molecular Screening Center, 2011).
The campaign covered roughly 360,000 compounds. About 1,500 (0.42%) were called active. Only a selection was taken, and actives are over-represented in it overall. Unmarked numbers belong to inactive results. Rule as the data show it: active = inhibition above about 13% (passing the limit was not always enough); inactive = the rest.

target: Lon protease (Escherichia coli (strain K12)) (UniProt P0A9M0); test: E. coli eLon protease inhibition – biochemical, fluorescence polarization, primary screen (AID 602123);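 also: 0% = enzyme with probe and DMSO and 100% = no enzyme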; conditions: purified E. coli Lon protease, at 7.94 µM, stronger effect = higher value
Sequence (P0A9M0 whole entry, looked up): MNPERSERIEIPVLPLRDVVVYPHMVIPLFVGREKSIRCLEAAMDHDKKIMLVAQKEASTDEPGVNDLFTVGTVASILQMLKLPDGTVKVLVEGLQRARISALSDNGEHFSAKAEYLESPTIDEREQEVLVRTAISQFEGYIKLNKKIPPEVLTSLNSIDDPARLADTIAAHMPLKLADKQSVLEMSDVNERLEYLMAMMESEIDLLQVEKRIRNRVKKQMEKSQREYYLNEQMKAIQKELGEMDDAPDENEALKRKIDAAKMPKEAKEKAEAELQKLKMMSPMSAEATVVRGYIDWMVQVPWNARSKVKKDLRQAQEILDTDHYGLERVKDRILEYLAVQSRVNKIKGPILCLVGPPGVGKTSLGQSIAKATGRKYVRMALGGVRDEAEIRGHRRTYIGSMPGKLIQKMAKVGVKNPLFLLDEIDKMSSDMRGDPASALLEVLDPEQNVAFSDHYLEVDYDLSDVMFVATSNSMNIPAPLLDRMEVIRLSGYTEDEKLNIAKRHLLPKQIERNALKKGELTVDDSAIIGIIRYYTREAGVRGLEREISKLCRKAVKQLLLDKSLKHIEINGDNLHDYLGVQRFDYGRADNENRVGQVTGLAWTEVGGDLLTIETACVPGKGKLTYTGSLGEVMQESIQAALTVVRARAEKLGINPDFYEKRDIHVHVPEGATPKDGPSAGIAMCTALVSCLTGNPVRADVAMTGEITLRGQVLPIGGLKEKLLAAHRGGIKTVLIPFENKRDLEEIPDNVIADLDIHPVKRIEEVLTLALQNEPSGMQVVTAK

Structure (SMILES)	inhibition
NC(=O)c1nnsc1-c1ccc(-c2snnc2C(N)=O)cc1	1.17%
CSc1nc(C)nc(C2CC2)c1C#N	5.92%
CC(C)(C)C(=O)c1c(N)[nH]c(C(=O)c2ccccc2)c1-c1ccc(F)cc1	-14.5%
Cc1sc(NC(=S)NC(=O)c2cccs2)nc1-c1ccc(CC(C)C)cc1	-2.21%
c1ccc(CSc2nnc(-c3ccco3)c(-c3ccco3)n2)cc1	86.1% (active)
CSc1ncccc1C(=O)NCC(c1ccco1)N1CCCCC1 (stereo not drawn)	2.84%
CC(=O)c1cccc(OCC(=O)OCC(=O)Nc2cc(S(=O)(=O)N3CCCCC3)ccc2C)c1	7.88%
O=S(=O)([N-]c1nc2ccccc2nc1-[n+]1ccc(Cc2ccccc2)cc1)c1ccc(Br)s1	51.7% (active)
COc1cccc(N(CC(=O)NCc2ccccc2)C(=O)CCC(=O)Nc2nccs2)c1	-5.92%
CC(C)(C)NC(=O)NC(=O)COC(=O)C1c2ccccc2Oc2ccccc21	7.11%
C/C(CC(O)(/C=N/O)c1ccccc1)=N\O (stereo not drawn)	-3.3%
O=C(COC(=O)C12CC3CC(CC(O)(C3)C1)C2)NC12CC3CC(CC(C3)C1)C2	14.8% (active)
Cc1cc(C)n(Cc2cnc(N3CCOCC3)s2)n1	-9.37%
COC(=O)c1cccc(N(C(=O)c2ccco2)C(C(=O)NC2CCCC2)c2ccco2)c1 (stereo not drawn)	-3.87%
COc1ccc(CCNC(=O)Cn2c(=O)n(CC3CCCO3)c(=O)c3ccccc32)cc1OC (stereo not drawn)	-3.69%
COc1ccc2oc(C(=O)NCC(Cc3ccccc3)N(C)C)c(C)c2c1 (stereo not drawn)	1.71%
CC1CC(C)CN(c2ccc(S(=O)(=O)N3CCOCC3)cc2)C1 (stereo not drawn)	4.68%
O=C(CSc1n[nH]c(-c2cccs2)n1)N1CCCCC1	0.33%
CCN(CC)C(=O)CSc1nnc(-c2ccc(S(=O)(=O)NCc3ccccc3Cl)cc2)o1	11.8%
CCn1nnnc1SCC(=O)c1ccc(C)cc1C	-3.48%
COC(=O)c1ccc2nc(-c3ccc(F)cc3)c(Cc3ccc(C)cc3)n2c1	-5.56%
O=C(COC(=O)c1ccc2c(c1)OCCO2)NCc1ccccc1Cl	6.26%
Clc1ccc2c(c1)C1=C(C(c3ccncc3)O2)C(c2ccc(Br)cc2)n2ncnc2N1 (stereo not drawn)	0.69%
CN(C)Cc1c(C(=O)N/N=C/c2ccccc2OCc2ccc(F)cc2)nnn1-c1nonc1N	18.9% (active)
Cc1c(/C=N/N2C(=O)C3C4C=CC(C4)C3C2=O)c2ccccc2n1C (stereo not drawn)	0.26%

Structure (SMILES)	inhibition
COC(=O)C[n+]1cccc2ccccc21	99.9% (active)
O=C(CCS(=O)(=O)c1ccccc1)NC1CCCC1	0.44%
COC(=O)Nc1ccc(S(=O)(=O)N2CCN(CCN3C(=O)C4C5C=CC(C5)C4C3=O)CC2)cc1 (stereo not drawn)	-1.58%
O=C(NCCc1ccco1)C(=O)NCCC1CCCCN1S(=O)(=O)c1ccccc1 (stereo not drawn)	0.36%
COCCNC(=O)Nc1ccc2nc(-c3ccco3)c(-c3ccco3)nc2c1	25.9% (active)
COc1ccc(OC)c(NC(=O)N[C@H](Cc2ccccc2)C(=O)NN)c1	-10.1%
Cc1ccc(CNC(=O)CCN2C(=O)[C@@H]3Cc4ccccc4CN3C2=O)cc1	1.97%
O=C(O)Cc1ccc(NC(=O)C2CCCCC2C(=O)O)cc1 (stereo not drawn)	-2.29%
CCCSc1ccc([C@H]2N[C@@](Cc3ccccc3)(C(=O)OC)[C@H]3C(=O)N(C)C(=O)[C@@H]23)cc1	22.2% (active)
CCN(CC(=O)NC1CCS(=O)(=O)C1)c1nc(-c2cccnc2)nc2ccccc12 (stereo not drawn)	-4.31%
COc1ccc(C2c3ccc(O)cc3Oc3ncn(CCCO)c(=N)c32)cc1OC (stereo not drawn)	58.2% (active)
Cc1ccc(CCNC(=O)c2ccc3nc4ccccc4c(=O)n3c2)cc1	4.65%
Cc1ccn(C(CC(=O)c2ccc(Br)cc2)C(=O)O)n1 (stereo not drawn)	5.2%
O=C1CCC(=O)N1c1ccc(NCCc2ccccc2F)c([N+](=O)[O-])c1	0.67%
CCN1CCN(C2CCCCC2NS(=O)(=O)c2ccc(Cl)cc2)CC1 (stereo not drawn)	-11.9%
CCOC(=O)N1CCN(C(=O)C[C@@H]2C[C@@]3(C(=O)OC)CCCCC=C3N(CCC3=CCCCC3)C2=O)CC1	4.15%
COCCCn1c(C(=O)NC2CCCCC2)cc2c(=O)n3cccc(C)c3nc21	-13.7%
O=S(=O)(NCc1ccccn1)c1ccc(Br)s1	-5.95%
Cc1cccc(N(Cc2ccccc2)C(=O)c2ccccc2F)c1	0.91%
CC(C)n1c(O)c(N=Nc2ccccn2)c2ccccc21	-4.1%
Cc1cccc(NC(=O)COC(=O)CCc2ccccc2)c1C	-6.48%
Cc1cc(Br)cn2c(Cc3ccsc3)c(-c3ccc(C#N)cc3)nc12	50.3% (active)
O=C(COC(=O)c1cccc(Br)c1)Nc1cccc2c1C(=O)c1ccccc1C2=O	-3.73%
O=C1C=C(NCCNc2c(F)c(F)c(CO)c(F)c2F)CCC1	16.1% (active)
C/C(CC(=O)Nc1ccc(Cl)cc1)=N\NC(=O)C(=O)NCCO	-5.9%

Structure (SMILES)	inhibition
Cc1cccc(C)c1N1CCN(S(=O)(=O)N2CCOCC2)CC1	21.5% (active)
COc1ccc(N2CCN(C3CCCCC3NS(=O)(=O)c3ccccc3)CC2)cc1 (stereo not drawn)	17.2% (active)
COCc1cc(C(C)=O)ccc1OC	-3.49%
Cc1ccc(N=C2SCCCN2C(=O)c2cccc(N3C(=O)CCC3=O)c2)cc1Cl	1.67%
CCc1ccccc1NC(=O)CSc1nnc(CCNC(=O)OC(C)(C)C)o1	3.77%
CCOc1cc(S(=O)(=O)NC2CC(C)(C)NC(C)(C)C2)ccc1F	-9.09%
CCOC(=O)C1(C(F)(F)F)N=C(N(C)C)OC(N(C)C)=N1	1.25%
CCC(C)c1ccc(NC(=S)NCc2ccccn2)cc1 (stereo not drawn)	0.44%
O=S1(=O)CC(N2CCN(CCO)CC2)CN1Cc1cn(Cc2ccc(Cl)cc2)nn1 (stereo not drawn)	-4.7%
CCCCCCSc1nsc(N)n1	-2.31%
COc1ccc(NC(=O)CN2C(=O)COc3ccc(S(=O)(=O)N4CCOCC4)cc32)c(OC)c1	-3.19%
O=C(CNCCO)NC12CC3CC(CC(C3)C1)C2	1.03%
COc1ccc(N2CCN(S(=O)(=O)CCNC(=O)C34CC5CC(CC(C5)C3)C4)CC2)cc1	-6.65%
CC(C)Oc1ccc(/C=N/NC(=O)c2nnn(-c3nonc3N)c2CN(C)C2CCCCC2)cc1	1.38%
c1ccc(C(=NNc2nc3ccccc3s2)c2ccccn2)cc1	131% (active)
CC(C)NC(=O)N1Cc2cc(C(=O)NCC(F)(F)F)nc(-c3cccc(-c4cc5ccccc5o4)c3)c2[C@@H]1CCO	1.84%
CC1=NN(C(=O)CCc2ccccc2O)C(O)(C(F)(F)F)C1 (stereo not drawn)	18.2% (active)
CCN(CC)C(=O)CN(c1cccc(OC)c1)S(=O)(=O)c1ccc(C)cc1	-0.24%
N#Cc1c(N)nc2c3c(sc(=N)c2c1N)NC(=O)CC3c1ccccc1Cl (stereo not drawn)	-13.5%
CN1c2ccc(C=O)c3c(C=O)ccc(c23)N(C)C1(C)C	117% (active)
COc1ccc(-c2csc(C(O)c3cccc(Cl)c3)n2)cn1 (stereo not drawn)	-11.3%
CCOC(=O)CC(NC(=O)C1c2ccccc2Oc2ccccc21)c1ccc(C)cc1 (stereo not drawn)	-23.2%
Cc1cc(Br)ccc1NC(=O)CCCOc1cc(=O)n(C)c2ccccc12	-8.57%
Cc1nn(C)c(C)c1CN(C(=O)CCc1nnc(Cc2c[nH]c3ccccc23)o1)C(C)C	12.7%
CCOCCc1nn2c(=O)cc(CSCC(=O)Nc3cccc(C)c3C)nc2s1	4.06%

Structure (SMILES)	inhibition
CC(=O)Nc1ccc(CN2CCN(Cc3ccc(F)c(F)c3)C(CCO)C2)cc1 (stereo not drawn)	-13.9%
COc1ccccc1-c1cc2nc(NCc3cccc(Cl)c3)ccn2n1	19.1% (active)
COCCn1c(SCC(=O)Nc2nc(C)cs2)nnc1C(C)C	6.46%
C[C@H](CO)N1C[C@H](C)[C@@H](CN(C)C(=O)c2cccc(F)c2)Oc2cc(-c3cncnc3)ccc2S1(=O)=O	-3.93%
Cc1cc(C(=O)OCC(=O)Nc2ccccc2Cl)c(C)o1	-2.91%
CCOc1ccc(NC(=O)C2CCN(C(=O)N3CCOc4ccccc43)CC2)cc1	-11.2%
O=C(CSCc1ccc([N+](=O)[O-])cc1)Nc1cccc(C(=O)Nc2ccccc2C(=O)O)c1	-7.21%
CC(C)(C(=O)N1CCC1(C)C(=O)NS(=O)(=O)c1ccc(Br)cc1)c1ccccc1 (stereo not drawn)	-2.78%
Cn1nc(C(F)(F)F)c2cc(NC(=O)OCC(C)(C)C)sc21	-3.72%
CCOC(=O)c1cccc(NC(=O)C2CCCN(S(=O)(=O)c3cnc[nH]3)C2)c1 (stereo not drawn)	-1.61%
CCCc1cc(=O)[nH]c(SCC(=O)Nc2ccc(S(=O)(=O)N3CCCC3)cc2)n1	-14.4%
Cc1ccc(-c2nc(CS(=O)CC(=O)NC3CCCC3)c(C)o2)cc1 (stereo not drawn)	-12.5%
CCn1cc(/C=C(\NC(=O)c2ccc(C)cc2)C(=O)NCCN2CCOCC2)c2ccccc21	-56.3%
CC1(C)NC(=O)N(CC(=O)Nc2ccc(-c3ccccc3)cc2)C1=O	-5.51%
Cc1cccn2c(CNCC(C)Oc3cccnc3)c(C(=O)N3CCOCC3)nc12 (stereo not drawn)	-6.22%
COc1ccc(OC)c(NC(=O)Cc2cccs2)c1	32.4% (active)
CC(C)c1ccc(S(=O)(=O)N2CCN(C(C)C(=O)NC3CCCC3)CC2)cc1 (stereo not drawn)	8.04%
COc1ccc(SCCN2CCN(CC(C)C)CCC2=O)cc1	8.99%
Cc1ccc2c(c1)nnc1nnc(SCC(=O)O)n12	62% (active)
CCCc1cc(=O)[nH]c(SCC(=O)N2CCN(S(=O)(=O)c3ccc(C)cc3C)CC2)n1	22.9% (active)
c1ccc(-c2ccc3c(c2)NC(C2Nc4cc(-c5ccccc5)ccc4O2)O3)cc1 (stereo not drawn)	-3.71%
CCN(CC)Cc1c(C(=O)N/N=C/c2cccc(OCc3ccc(F)cc3)c2)nnn1-c1nonc1N	5.3%
O=C(c1cccc(Br)c1)N1CCN(C2=NS(=O)(=O)c3ccccc32)CC1	-1.34%
